{
  "source": "the supplement of paper PMC13380429",
  "note": "Counter-ions that a name gives are not always drawn. A number with no mark means an inactive call.",
  "data": [
    {"test_system": "Vero E6 infected with SARS-CoV-2", "assay": "inhibition of SARS-CoV-2 cytopathic effect; higher = more antiviral protection, active = above 15", "settings": "1 nM; 48 h", "units": {"inhibition of SARS-CoV-2 cytopathic effect": "%"}, "values": [
      {"smiles": "NCCCC[C@H](NC(=O)[C@@H]1CCCN1C(=O)[C@@H]1CSSC[C@H](N)C(=O)N[C@@H](Cc2ccc(O)cc2)C(=O)N[C@@H](Cc2ccccc2)C(=O)N[C@@H](CCC(N)=O)C(=O)N[C@@H](CC(N)=O)C(=O)N1)C(=O)NCC(N)=O", "note": "[lypressin]", "inhibition of SARS-CoV-2 cytopathic effect": 0.07},
      {"smiles": "CCCCC/C=C\\C/C=C\\CCCCCCCC(=O)NCCCC(=O)O", "note": "[GABA-linoleamide]", "inhibition of SARS-CoV-2 cytopathic effect": 0.87},
      {"smiles": "CCCCCCCCCCOc1cc2c(O)c(C(=O)OCC)cnc2cc1OCC", "note": "[decoquinate]", "inhibition of SARS-CoV-2 cytopathic effect": -0.9},
      {"smiles": "NC(=O)c1nc(F)cnc1O", "note": "[favipiravir]", "inhibition of SARS-CoV-2 cytopathic effect": -4.88},
      {"smiles": "Cc1ncc(COP(=O)([O-])[O-])c(CN(CCN(CC(=O)O)Cc2c(COP(=O)([O-])O)cnc(C)c2O)CC(=O)O)c1O.[Mn].[Na+].[Na+].[Na+]", "note": "[Mangafodipir (trisodium)]", "inhibition of SARS-CoV-2 cytopathic effect": -2.31},
      {"smiles": "O=C(c1ccc(F)cc1)C1CCN(CCn2c(=O)[nH]c3ccccc3c2=O)CC1", "note": "[ketanserin]", "inhibition of SARS-CoV-2 cytopathic effect": 1.58},
      {"smiles": "Cc1ccc(Cl)c(OCC(O)CNC(C)(C)C)c1", "note": "(stereo not given) [bupranolol]", "inhibition of SARS-CoV-2 cytopathic effect": 1.32},
      {"smiles": "Cc1c(Cl)cccc1S(=O)(=O)Nc1nc(CC(=O)N2CCN(C)CC2)cs1", "inhibition of SARS-CoV-2 cytopathic effect": 1.65},
      {"smiles": "C[C@@H](O)[C@H]1C(=O)N2C(C(=O)[O-])=C(SC3Cn4cnc[n+]4C3)[C@H](C)[C@H]12", "note": "(stereo not given in full) [biapenem]", "inhibition of SARS-CoV-2 cytopathic effect": -2.15},
      {"smiles": "O=S(=O)(/N=C/c1c(O)ccc2ccccc12)c1cccs1", "inhibition of SARS-CoV-2 cytopathic effect": 1.63},
      {"smiles": "O=C(CCCCCCC(=O)Nc1cccnc1)NO", "note": "[pyroxamide]", "inhibition of SARS-CoV-2 cytopathic effect": 0.71},
      {"smiles": "CCOC(=O)[C@@H](N)Cc1ccc(-c2cc(O[C@H](c3ccc(Cl)cc3-n3ccc(C)n3)C(F)(F)F)nc(N)n2)cc1", "note": "[telotristat-ethyl]", "inhibition of SARS-CoV-2 cytopathic effect": -0.32},
      {"smiles": "CC(NCCC(c1ccccc1)c1ccccc1)c1ccccc1", "note": "(stereo not given) [fendiline]", "inhibition of SARS-CoV-2 cytopathic effect": 0.75},
      {"smiles": "Nc1ncc(Cc2ccc(Br)cc2)s1", "inhibition of SARS-CoV-2 cytopathic effect": -0.22},
      {"smiles": "CO/N=C(\\C(=O)N[C@@H]1C(=O)N2C(C(=O)O)=C(Cn3ccc(=N)n3CCO)CS[C@H]12)c1csc(N)n1", "note": "[Cefoselis sulfate]", "inhibition of SARS-CoV-2 cytopathic effect": 0.33}
    ]}
  ]
}
